Compound activity: PubChem, The Scripps Research Institute Molecular Screening Center
ADAM10 inh: inhibitors of human ADAM10; O14672; recombinant ADAM10, EDANS/DABCYL FRET peptide cleavage, 3 h; inhibition, % at 7 µM; 370,000 tested, 0.62% active;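 active = inhibition above a per-campaign cutoff equal to the mean of compounds falling between control-based bounds plus 3 SD, cut at about 20% in these data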;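 also: 0% = DMSO wells while the 100% control is not disclosed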
PLC-gamma1 inh: inhibitors of human phospholipase C gamma1; P19174; purified PLC-gamma1, fluorogenic substrate, fluorescence; inhibition, % at 12.2 µM; 370,000 tested, 0.84% active; AID 720700
ADAM17 inh: ADAM17 inhibition, QFRET primary screen. 370,000 tested, 0.83% active. recombinant ADAM17, EDANS/DABCYL FRET peptide cleavage. AID 720648. P78536. inhibition, % at 6.95 µM;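 active = inhibition above the mean of compounds lying between control limits plus 3 SD, set per campaign, cut at about 8.5% in these data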;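 also: 0% = DMSO-only wells as the low control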
sPLA2-III inh: Blocks human group III sPLA2 activity; inhibition, % at 12.2 µM; Q9NZ20; QFRET BODIPY PC-A2 liposome hydrolysis, fluorescence; AID 743126; 370,000 tested, 0.56% active;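 active = inhibition above mean plus 3 SD of compounds lying within the high and low control bounds, cut at about 19% in these data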;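 also: 0% = median of test compound wells and 100% = no enzyme DMSO wells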
PLCb3 inh: blocks human PLC-beta3 enzyme activity | Q01970 | Purified PLC-beta3, fluorogenic substrate, fluorescence | inhibition, % at 12.2 µM | 370,000 tested, 0.18% active; in the data active = inhibition above about 11%;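 also: 0% = median of compound wells on plate and 100% = full blocker control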
proKLK7 act: activates the human kallikrein-7 zymogen; activation, % at 7 µM; 370,000 tested, 0.9% active; AID 652039; purified proKLK7, EDANS-DABCYL substrate fluorescence; 100% is mature enzyme control, 0% vehicle; P49862;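 active = activation above the mean of all tested compounds plus 3 SD, computed per campaign excluding outliers beyond control limits, cut at about 13% in these data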
PLCg1 ctr: PLC-gamma1 inhibition, counter-screen for PLC-beta3 hits | inhibition, % at 12.3 µM | purified PLC-gamma1, fluorogenic substrate, fluorescence | 3,300 tested, 3.1% active | shares compounds with PLC-gamma1 inh
PLCbeta3 conf: human PLC-beta3 inhibition, confirmation. inhibition, % at 12.3 µM. shares compounds with PLC-gamma1 inh. 3,300 tested, 1% active. purified PLC-beta3, fluorogenic substrate fluorescence; in the data active = inhibition above about 11%
* marks the source's active call; other numbers are inactive results; nt = no result given. Compounds with a hit are over-represented: about 3.4% of the library has one in this group of screens. Rule as the data show it, unless noted: active = inhibition above about 9.5%; inactive = the rest.

SMILES	ADAM10 inh	PLC-gamma1 inh	ADAM17 inh	sPLA2-III inh	PLCb3 inh	proKLK7 act	PLCg1 ctr	PLCbeta3 conf
CCOC(=O)/C(C#N)=C1/C=CN(c2ccccc2)C=N1	6.8	10.8*	5.9	4.8	6.2	0.2	7.3	7.0
COC(=O)c1ccc(NC(=S)NC2CC3CCC2C3)cc1 (configuration not stated)	12.7	9.6*	6.5	-7.9	5.5	-0.7	4.1	3.8
O=C(Cc1ccc(Cl)cc1)Nc1cccnc1Cl	-0.1	-0.8	-2.9	-4.4	3.3	-0.6	nt	nt
CCn1c(C)c2c([n+]1CC)CC(C)(C)CC2=O	-4.1	0.7	2.8	4.2	76.5*	-0.1	-4.1	-1.0
COc1cccc(N2CCN(CC(=O)NCc3ccc(F)cc3)CC2)c1	2.2	-0.2	0.3	4.6	4.5	-0.1	nt	nt
O=C(OCc1cn(Cc2ccc(C(F)(F)F)cc2)nn1)N1CCOCC1	-24.2	1.6	-12.0	18.7	-3.6	0.1	nt	nt
Cc1ccc(NC(=O)c2cnn(-c3ccccc3)c2C)cc1	-1.4	2.4	0.7	-6.7	0.3	0.5	nt	nt
CCN(CC)CCNC(=O)C1(O)c2cc(Br)ccc2NC(=O)N1c1ccc(Cl)cc1 (configuration not stated)	0.3	11.8*	4.1	2.6	6.8	-0.5	-4.7	-2.3
Cc1nc2sccn2c(=O)c1S(=O)(=O)Nc1ccc(N2CCN(C(=O)C(C)C)CC2)cc1	4.6	12.2*	5.9	0.9	5.7	0.1	-4.7	-0.4
Cc1nn(CCC(=O)NNC(=O)Nc2ccc(F)cc2)c(C)c1[N+](=O)[O-]	-2.0	0.8	-0.1	2.0	1.7	-0.2	nt	nt
COC(=O)c1cc2c(c3c4cc(F)ccc4n(S(=O)(=O)c4ccc(C)cc4)c13)C(=O)N(C)C2	-4.0	-10.9	-2.0	5.2	-13.1	-1.0	nt	nt
Clc1ccc(Cn2ccc(-c3ccc4c(c3)OCO4)n2)cc1Cl	10.2	18.7*	8.6	-20.4	12.4*	-0.2	7.3	8.7
COC(=O)c1sccc1NC(=O)CN(C)NS(=O)(=O)c1ccc(F)cc1	9.7	12.1*	7.0	4.6	4.3	0.8	-6.5	0.3
CN(C)c1ccc(C2Nc3ccccc3C(=O)N2CCN2CCNC2=O)cc1 (configuration not stated)	-90.9	-21.7	-36.4	-1.1	-38.2	1.2	nt	nt
CC1CCCCC1NC(=S)NC(=O)c1ccccc1Cl (configuration not stated)	8.7	10.8*	7.8	11.6	-3.3	0.0	-3.9	-4.0
Fc1ccccc1NC(=S)N1CCN(c2ccccn2)CC1	2.5	10.4*	3.6	7.0	7.9	0.0	-7.3	-0.5
Cc1cccc(OCC(=O)N(C)CCc2ccccn2)c1	6.2	7.5	3.0	2.7	11.4*	0.2	-3.6	0.8
O=C(NC(=S)Nc1ccccc1N1CCCC1)c1ccccc1[N+](=O)[O-]	6.7	5.8	2.5	4.5	2.9	0.1	nt	nt
Cc1ccc(N2CSC3=C(C#N)C(c4cccs4)CC(=O)N3C2)cc1 (configuration not stated)	-13.9	-15.5	-3.2	-4.4	-15.9	1.4	nt	nt
Clc1ccc(OCCOCCN2CCCCC2)c(Br)c1	6.3	10.6*	6.1	-6.0	5.5	0.3	-7.6	0.9
Cc1cc(=O)[nH]c(N2CCCC2)n1	7.0	11.6*	2.1	10.1	4.7	1.3	-9.4	-2.6
O=c1c(=O)n(O)c2ccccc2n1O	5.8	12.6*	-2.6	0.0	-1.3	-0.5	-6.0	-2.2
CCc1c(C)c(C#N)c2nc3ccccc3n2c1N(C)C	-6.2	-24.4	-5.7	-4.1	-26.7	1.3	nt	nt
